A number with no mark means an inactive call. Activity calls are given as the source filed them. The call rests on the fitted dose curve; in most records, active means well fitted inhibition curve with a large enough effect; inconclusive means small, poorly fitted or top-dose-only effect; inactive means flat fitted curve, though single readings scatter.
Each molecule was assayed on Nanoluciferase (engineered Oplophorus gracilirostris luciferase) (assay: Primary Nanoluciferase (NLuc) qHTS assay for identification of artifact compounds. (AID 1845222;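 on activity, negative = inhibition: 0% = DMSO and -100% = no enzyme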)). Conditions: NLuc-conditioned medium, Nano-Glo luminescence, 5 min; series mostly up to 54.1 µM; activity, negative = inhibition: at the top concentration.
Outline: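 Luminescence from secreted NLuc (filtered, 1:55-diluted S16 cell medium) read 5 min after Nano-Glo substrate; compounds preincubated 15 min, RT. Hill fits of inhibition normalized to DMSO and no-enzyme.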
Potency means the concentration at half of the fitted maximal effect.

| Structure (SMILES) | activity, negative = inhibition [%] | Potency |
| --- | --- | --- |
| CC[N+]1(CC)CCC(=C(c2ccccc2)c2ccccc2)C1C (stereo not given) | 3.55 |  |
| Nc1c(NC/C=C\COc2cc(CN3CCCCC3)ccn2)c(=O)c1=O | -2.22 |  |
| C[C@H](CN1CCCC1)C(=O)c1ccc(C(F)(F)F)cc1 | 3.52 |  |
| CCCCCOc1ccc(C2SC(=O)NC2=O)cc1OCC (stereo not given) | -6.38 |  |
| CO[C@]1(NC(=O)CSC(F)F)C(=O)N2C(C(=O)O)=C(CSc3nnnn3CCO)CO[C@H]21 | -1.99 |  |
| CCCN(CCC)C(=O)C(CCC(=O)OCCCN1CCN(CCOC(=O)Cc2c(C)n(C(=O)c3ccc(Cl)cc3)c3ccc(OC)cc23)CC1)NC(=O)c1ccccc1 (stereo not given) | -2.72 |  |
| CCN(CC)CCOc1ccc(/C(=C(\Cl)c2ccccc2)c2ccccc2)cc1 | 1.38 |  |
| COc1cc(C(=O)OC(COCCC(C)C)CN2CCOCC2)cc(OC)c1OC (stereo not given) | -2.49 |  |
| Cc1cccc(N(C)C(=S)Oc2ccc3c(c2)CCC3)c1 | 1.55 |  |
| CO/N=C(/C(=O)N[C@@H]1C(=O)N2C(C(=O)O)=C(Cn3nnc(C)n3)CS[C@H]12)c1csc(N)n1 | 1.09 |  |
| CC(=O)[C@H]1CC[C@H]2[C@@H]3C=CC4=CC(=O)CC[C@@]4(C)[C@@H]3CC[C@]12C | -7.16 |  |
| Cc1ccccc1C(=O)N1CC/C(=N\OS(=O)(=O)O)c2ccc(Cl)cc21 |  | 26.9 µM (active) |
| CN(C)C(=O)CNC(=O)Cc1ccccc1 | 3.15 |  |
| OC1(c2ccc(Cl)c(C(F)(F)F)c2)CCN(CCCC(c2ccc(F)cc2)c2ccc(F)cc2)CC1 | -5 |  |
| CC(=O)OCC(=O)Nc1cc(C#N)cc(NC(=O)COC(C)=O)c1Cl | 3.82 |  |
| O=C1CC[C@H](C(=O)N2CCCCC2)N1 | 0 |  |
| O=C1[C@@H]2[C@H]3CC[C@H](C3)[C@@H]2C(=O)N1CCCCN1CCN(c2ncccn2)CC1 | 1.45 |  |
| CCNC(=O)NCCCOc1cccc(CN2CCCCC2)c1 | -0.85 |  |
| CC(=O)O[C@@H]1C(=O)O[C@@H]2[C@H]1OC(=O)[C@@H]2OC(C)=O | 2.35 |  |
| CN1[C@@H]2CC[C@H]1CC(NC(=O)n1c(=O)[nH]c3ccccc31)C2 (stereo not given in full) | -4.62 |  |
| CCCCNc1ccc(C(=O)OCCN(CC)CC)cc1 | -2.38 |  |
| CC(=O)Nc1ccn(C2COC(COC(=O)c3ccccc3)O2)c(=O)n1 (stereo not given) | -7.48 |  |
| CC1CC(=O)NN=C1c1ccc(NCC(C)(C)NCC(O)COc2cc(Cl)ccc2C#N)cc1 (stereo not given) | -4.92 |  |
| O=C(NN1CCCC1)NS(=O)(=O)c1ccc(Cl)cc1 | -6.75 |  |
| CCN1C(=O)c2ccccc2C1Nc1ccc(OCCN2CCCCC2)cc1 (stereo not given) | 1.39 |  |
| COc1cc(NS(=O)(=O)c2ccc(N)cc2)nc(C)n1 | 1.55 |  |
| CN1CCC(N(Cc2cccs2)c2ccccc2)CC1 | 0.337 |  |
| CC1CN(c2cc3c(cc2F)c(=O)c(C(=O)O)cn3-c2ccc(F)cc2F)CCN1 (stereo not given) | 0.0702 |  |
| C=CCOc1cc(Cl)ccc1C(=O)NCCN(CC)CC | -0.59 |  |
| CC(C(O)c1ccccc1)N(C)CCOC(c1ccccc1)c1ccccc1 (stereo not given) | 3.07 |  |
